# Source: ChEMBL document CHEMBL3988442, “University of Dundee, Small-Polar-MMV Screening Library” (2021)
# In all, about 69,000 compounds went through this assay and about 1,000 (1.4%) showed an effect of 50% or more. Shown is part of a subset that was picked to be rich in strong results.
# Test system: Leishmania donovani
# Test: Leishmania intramacrophage assay
# Format: functional, organism-based
# Set-up: scale not given: in the data most compounds retested in dose-response had high values
smiles,measurement,setting,value
Cc1cnn(C2CCCN(C(=O)c3cc[nH]n3)C2)c1 (stereo unspecified),Percent Effect,"30.3 µM, […]",9.905%
CCC(CN1CCCC1)NC(=O)C1(c2ccc(F)cc2)CC1 (stereo unspecified),Percent Effect,"30.3 µM, […]",52.84%
CCC(CN1CCCC1)NC(=O)C1(c2cccc(F)c2)CC1.O=C(O)CC(O)(CC(=O)O)C(=O)O (stereo unspecified),Percent Effect,"30.3 µM, […]",43.99%
CCC(CN1CCCCC1)NC(=O)C1(c2ccc(F)cc2)CC1.O=C(O)CC(O)(CC(=O)O)C(=O)O (stereo unspecified),Percent Effect,"30.3 µM, […]",18.07%
COCCCN1CCCN(C(C)c2nc(C3CC3)no2)CC1 (stereo unspecified),Percent Effect,"30 µM, 30.03 µM",35.53%
CCOc1ccc(C(=O)N(C)Cc2nccn2CC(F)(F)F)cc1,Percent Effect,"30.3 µM, […]",3.454%
CCC(C)c1ccc(NC(=O)C2CCN(C(=O)N(C)C)CC2)cc1 (stereo unspecified),Percent Effect,"30.3 µM, […]",18.48%
CCOc1ccnc(N2CCN(C(=O)c3ccncc3)CC2)n1,Percent Effect,30 µM,-11.04%
Cn1cc(CN2CCC3(CC2)CC(c2ccncc2)C(=O)N3)cn1.O=C(O)C(F)(F)F.O=C(O)C(F)(F)F (stereo unspecified),Percent Effect,"30 µM, 30.03 µM",3.212%
Cc1nc[nH]c1CN(C)CC1CCCN(CCc2ccc(Cl)cc2)C1 (stereo unspecified),Percent Effect,"30 µM, 30.03 µM",95.69%
Cc1cc(CN2CCC(C3CCN(CCc4ccccc4)C3)CC2)[nH]n1 (stereo unspecified),Percent Effect,"30.3 µM, […]",16.23%
Cc1nc(C)n(CC2CCCN(CCc3ccncc3)C2)n1 (stereo unspecified),Percent Effect,"30 µM, 30.03 µM",27.42%
CN(Cc1cccc(O)c1)CC1CCCN(CCc2ccc(Cl)cc2)C1 (stereo unspecified),Percent Effect,"30 µM, 30.03 µM",95.8%
COc1ccccc1CCN1CCCC(CN(C)Cc2cc(C)n[nH]2)C1 (stereo unspecified),Percent Effect,"30.3 µM, […]",19.41%
Cc1nc[nH]c1CN1CCC(C2CCN(CCc3ccccc3)C2)CC1 (stereo unspecified),Percent Effect,"30.3 µM, […]",22.99%
CCN(CC1CCCN(CCc2cccc(OC)c2)C1)C(=O)CN(C)C (stereo unspecified),Percent Effect,"30.3 µM, […]",48.28%
COc1ccc(CCN2CCCC(CN(C)Cc3[nH]cnc3C)C2)cc1 (stereo unspecified),Percent Effect,"30.3 µM, […]",-2.681%
CCOCCC(=O)N(C)Cc1noc(C(C)C)n1,Percent Effect,"30.3 µM, […]",0.5615%
COc1cccc(OCC2CCCN(C(=O)c3ncc(F)cc3F)C2)c1 (stereo unspecified),Percent Effect,"30.3 µM, […]",9.755%
Cc1ccc(-c2cnnc(N3CCCC3c3nonc3C)n2)o1 (stereo unspecified),Percent Effect,"30.3 µM, […]",17.41%
Cc1ccc(OCC(=O)Nc2ncccc2OC(F)F)cc1,Percent Effect,"30.3 µM, […]",23.14%
Cc1ccc(C(=O)NCCCNc2ccc(C(F)(F)F)cn2)cc1,Percent Effect,30 µM,23.85%
Cc1noc(CN2CCN(C(=O)N(C)C)CC2)n1,Percent Effect,30 µM,8.701%
COc1cccc2c1OCC(NC(=O)NCCC(N)=O)C2 (stereo unspecified),Percent Effect,"30.3 µM, […]",-3.86%
CC1CCC(NCCCN2CCOCC2)CC1 (stereo unspecified),Percent Effect,"30.3 µM, […]",41.59%
Cc1ccc(C)c(-n2ncc(C(=O)NCC3COC(C)(C)O3)c2N)c1 (stereo unspecified),Percent Effect,"30.3 µM, […]",6.712%
CN(CC1CCN(c2ccccc2)C1)c1ccc(Cn2ccnc2)cn1 (stereo unspecified),Percent Effect,"30.3 µM, […]",-5.433%
OC1CCN(C2CCN(c3ccc(Cn4ccnc4)cn3)CC2)CC1,Percent Effect,"30.3 µM, […]",61.02%
CC1CCN(c2ccc(CNC(=O)NCCn3ccnc3)cn2)CC1,Percent Effect,"30.3 µM, […]",-10.4%
c1cn(Cc2ccc(N3CCCN(C4CCCC4)CC3)nc2)cn1,Percent Effect,"30.3 µM, […]",60.72%
c1csc(CN2CCCN(c3ccc(Cn4ccnc4)cn3)CC2)c1,Percent Effect,"30.3 µM, […]",43.35%
Fc1ccc(N2CCCN(c3ccc(Cn4ccnc4)cn3)CC2)cc1,Percent Effect,"30.3 µM, […]",41.56%
CC(=O)NC1CCN(C(=O)c2cnc(COc3ccccc3)nc2O)C1 (stereo unspecified),Percent Effect,"30.3 µM, […]",6.861%
Cc1ccc(CN2CCc3onc(COc4cccnc4)c3C2)s1.O=C(O)C(F)(F)F.O=C(O)C(F)(F)F,Percent Effect,"30.3 µM, […]",-45.52%
O=S(=O)(NCc1ccnc(-n2ccnc2)c1)c1cncc(Cl)c1,Percent Effect,"30.3 µM, […]",-18.27%
COCCNC(=O)Cn1cc(OCc2ccc(F)cc2)c(=O)cc1CO,Percent Effect,"30.3 µM, […]",27.19%
CO[C@@H]1CCN(c2nnc(C)s2)C[C@@H]1Cc1ccccc1.O=C(O)C(F)(F)F,Percent Effect,"30.3 µM, […]",9.959%
Cc1nnc(N2CC[C@H](OCC3CC3)[C@@H](Cc3ccccc3)C2)s1.O=C(O)C(F)(F)F,Percent Effect,"30 µM, 30.03 µM",51.69%
Cc1nnc(N2CC[C@@H](OCC3CC3)[C@@H](Cc3ccccc3)C2)s1.O=C(O)C(F)(F)F,Percent Effect,"30.3 µM, […]",35.34%
O=C(Nc1cnccn1)[C@@H]1COC[C@H]2CN(C3CCC3)C[C@H]21.O=C(O)C(F)(F)F,Percent Effect,"30.3 µM, […]",-10.65%
CCc1nnc(Nc2cccc(C3CCN(CCO)CC3)n2)s1,Percent Effect,"30 µM, 30.03 µM",20.13%
